Sampled rows, rich in hits. Any-hit rate of the full collection: about 1.8%.
Jurkat NFkB inh = inhibitors of induced NF-kB luciferase reporter, primary screen, TCR NF-kB activation inhibitor project, cell-based, luminescence, uHTS. Jurkat, PMA/ionomycin-induced NF-kB luciferase reporter. inhibition, % at 4 µM. 330,000 compounds, 0.53% hits. AID 435003, 2010; in the data active means inhibition above about 50%
Beta apoptosis = inhibitors of cytokine-induced beta cell apoptosis, primary screen, luminescence; 300,000 compounds, 0.8% hits; protection from apoptosis, % (concentration not given with the values); INS-1E cytokine-induced death, ATP luminescence, 48 h; percent of positive-control rescue, neutral wells zero;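 active means Every replicate reaches about 75%, or at least half do and their mean reaches it too, limit read from the data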;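 further: higher means more ATP so stronger rescue from cytokine killing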
Gli-Sufu antag = Gli-Sufu pathway antagonists, primary screen, luciferase luminescence, Sufu-KO-LIGHT cells, uHTS; 340,000 compounds, 0.74% hits; Sufu-KO-LIGHT fibroblasts, Gli luciferase reporter luminescence; inhibition, % at 5 µM; AID 588413, 2011;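 active means inhibition above about 55%, limit read from the data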
697 NFkB inh = inhibitors of PMA/ionomycin-induced NF-kB reporter, 697 cells, primary screen, B-cell NF-kB inhibitor project, cell-based, luminescence, uHTS; 697 B-cell NF-kB luciferase reporter, 16 h; inhibition, % at 4 µM; 330,000 compounds, 0.33% hits; AID 435022, 2010; in the data active means inhibition above about 35%
Jurkat NFkB conf = PMA/ionomycin-induced NF-kB reporter inhibitors, Jurkat retest, confirmation, T-cell NF-kB inhibitor project, cell-based, luminescence, single concentration; shares compounds with Jurkat NFkB inh; Jurkat NF-kB luciferase, 16 h; inhibition, % at 4 µM; 2,700 compounds, 27% hits; AID 435020, 2010;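 active means inhibition reaching about 45% at 4 µM in either replicate, limit read from the data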
Numbers stand for hits; . = inactive; / = no result shown.

SMILES	Jurkat NFkB inh	Beta apoptosis	Gli-Sufu antag	697 NFkB inh	Jurkat NFkB conf
Cc1ccc(-c2cc(C(F)F)n3ncc(C(=O)N4CCc5ccccc54)c3n2)cc1	61	.	.	.	47
CO/N=C/C(=N\Nc1ccc(C)cc1)C(=O)c1ccc(OC)cc1	51	.	.	.	.
COC(=O)c1ccccc1NC(=O)CSc1nc(-c2ccco2)cc(C(F)(F)F)n1	56.1	/	.	.	.
O=C(NC1CCCCC1)C(c1ccc(F)cc1)N(C(=O)c1csnn1)C1CC1 (configuration not stated)	.	.	.	.	/
CCCCOC(=O)C1CCCC(C)N1 (configuration not stated)	.	.	.	.	/
Cc1cc(-c2csc(Nc3ccccn3)n2)ccc1F	.	.	.	.	.
O=C(N/N=C/c1ccccc1C(=O)O)c1ccc(COc2cccc3cccnc23)cc1	.	.	.	.	/
CC(=O)c1cc2c(cc1NC(=O)c1cc(C)nn1-c1ccccc1)OCO2	55	.	.	.	.
COc1ccc(/C=N/Nc2cc(C)nc3ccc(OC)cc23)c(OC)c1	77	117	.	.	.
CS/C(N)=N/C(=S)Nc1cccc(Cl)c1	.	.	.	.	/
COc1ccc(/C=N/Nc2ncccc2[N+](=O)[O-])c(OC)c1	.	.	.	.	.
COc1ccc(N=C2S/C(=C\c3ccc(Cl)c([N+](=O)[O-])c3)C(=O)N2CCN(C)C)cc1	51	.	.	.	.
CCNC(=O)N1CCC(n2nccc2NC(=O)CCOc2ccccc2)CC1	.	.	.	.	/
COC(=O)/C(=C\c1cc(OC)c(OC)c(OC)c1)c1nc2ccccc2[nH]1	.	.	.	.	/
COc1ccc(N2CCN(C(c3ccc4ncccc4c3)c3nnnn3C(C)(C)C)CC2)cc1 (configuration not stated)	.	.	.	.	/
COc1cccc(COC(=O)Nc2ccccc2F)c1	.	.	.	.	/
COc1ccc(N2CCN(C(=O)c3ccc(CS(=O)c4cccc(C)c4)o3)CC2)cc1 (configuration not stated)	.	.	.	.	/
CC(=O)Oc1ccc(N(C(C)=O)S(=O)(=O)c2ccc(C)cc2C)c2ccccc12	.	/	/	.	/
COCC(C)Nc1ncnc2c1cnn2-c1ccc(Cl)cc1 (configuration not stated)	.	.	.	.	.
CN(C)c1ccnc(-n2cccc2/C=N/OCc2ccc(F)cc2Cl)c1C#N	.	.	.	.	/
Cc1ccc(CNC(=O)Cc2ccc(-c3ccccc3)cc2)cc1	63	.	.	.	.
Cc1nn(-c2nc3ccccc3s2)c(N)c1-c1ccccc1	.	.	.	.	.
COc1cccc(N2CCN(C(=O)c3ccc(CS(=O)c4ccccc4C)o3)CC2)c1 (configuration not stated)	56	.	.	.	36
COc1ccccc1N1CCN(C(=O)c2ccc(-c3ccc(Cl)cc3)o2)CC1	63	.	.	.	53
O=C(/C=C/c1ccccn1)c1cc(Cl)cc(Cl)c1O	67	.	.	.	.
SMILES	Jurkat NFkB inh	Beta apoptosis	Gli-Sufu antag	697 NFkB inh	Jurkat NFkB conf
O=c1cc(-c2c(F)c(F)c(F)c(F)c2F)oc2ccccc12	.	.	.	.	/
O=S1(=O)C=C(Sc2nc3cc(Cl)ccc3o2)c2ccccc21	97	.	.	.	90
N#CCC(CNc1ncc(C(F)(F)F)cc1Cl)OC(=O)c1c(F)cccc1F (configuration not stated)	75	.	.	.	.
Cc1cc(C)cc(NC(=O)c2ccc([N+](=O)[O-])o2)c1	87	/	.	.	48
CSc1nc2ncnc(N)c2[nH]1	.	.	.	.	/
Cc1c(C(=O)Nc2cccc(Cl)c2)oc2ccc(S(=O)(=O)N3CCC4(CC3)OCCO4)cc12	60	.	.	.	.
O=C(Nc1ccc(F)cc1F)N1CCCN(c2ccc([N+](=O)[O-])cn2)CC1	.	.	.	.	/
CCOC(=O)c1c(C)nc2sc3c(c2c1-c1ccc(OC)cc1)NC(c1ccc(OC)cc1)NC3=O (configuration not stated)	.	.	.	.	/
COc1ccc(-n2nc3cc(C)c(N)c(Br)c3n2)cc1	.	.	.	.	.
Cc1ccc(C(=O)CSC2=C(C#N)C(c3ccco3)C3=C(CCCC3=O)N2)cc1 (configuration not stated)	67	.	.	.	.
CC(C)Nc1ccc(C(CC(N)=O)NC(=O)Cc2ccc(Br)cc2)cc1[N+](=O)[O-] (configuration not stated)	84	.	.	.	58
O=C(/C=C\Nc1ccc2c(c1)OCO2)c1ccccn1	55.0	.	.	.	.
O=C(NC12CC3CC(CC(C3)C1)C2)c1ccc(-c2ccccc2Cl)o1	.	.	.	.	.
Cc1ccc(S(=O)(=O)Nc2cccc3ncccc23)s1	83	.	85	.	.
COc1ccc(NS(=O)(=O)c2cc(NC(=O)c3ccc(=O)[nH]c3)ccc2N2CCCC2)cc1	63	.	.	.	.
CCOc1ccc2nc(-c3ccc(OC)c(OC)c3)cc(C(=O)O)c2c1	.	.	.	.	/
c1ccc(Nc2ccccc2Nc2ccccn2)nc1	.	.	.	.	/
COc1ccc(NC(=O)CN(C)CC(=O)Nc2cccc(C(C)=O)c2)cc1	.	.	.	.	/
COc1cccc(-c2nc(CS(=O)(=O)CC(=O)N3CCN(C4CCCCC4)CC3)c(C)o2)c1	.	.	.	.	/
O=C(CCc1ccccc1)NNC(=O)Cc1ccc(Cl)cc1	.	.	.	.	/
CCc1ccc(OCC(=O)Nc2ccc(CN3CCCCC3)cc2)cc1	.	.	.	.	/
CC1(C)CC2CC(C)(CN2S(=O)(=O)c2ccc(C(=O)Nc3cccc(S(=O)(=O)N4CCOCC4)c3)cc2)C1 (configuration not stated)	63	.	.	.	69
N#C/C(=C\c1ccc[nH]1)C(=O)Nc1ccccc1F	.	.	.	.	/
Nc1c(C(=O)Nc2cccc(C(=O)O)c2)sc2nc3c(cc12)CCCC3	70	.	.	.	.
c1ccc(-c2cnc(-c3ccccc3)nn2)cc1	.	.	.	.	.
Cc1ccc(NC(=O)CSc2nc(-c3ccco3)cc(C(F)(F)F)n2)cc1C	71.1	.	.	.	49.3
c1ccc(-c2noc(-c3ccc4c(c3)OCO4)n2)nc1	68.0	.	.	.	69.2
CCCNC(=O)c1nnsc1S(=O)c1ccc(Cl)cc1 (configuration not stated)	59	/	.	.	.
Cc1ccc(CNc2cc(C(=O)O)ccc2Cl)s1	.	.	.	.	/
COc1cc(/C=N/NS(=O)(=O)c2ccc(C)cc2)ccc1OCc1ccc(C(=O)O)cc1	63	.	.	.	.
